The values below come from PubChem BioAssay.

“And” between values parts separate entries of the source, which are not always exact repeats. Identical values can stand only once. The source made the active and inactive calls.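 The calls were made as follows, unless noted: active = compounds whose cell count with miR-34 switched on is under 0.7 times the count with it off; inactive = the rest.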

A short description of assay [1]: sensitizers of A549 cells to miR-34 induction, primary screen, imaging, A549 dox-inducible miR-34, nuclei and caspase counts (AID 1347080). Conditions: A549 miR-34 inducible, Hoechst nuclei count, 48 h.
A short description of assay [2]: survival rescue of mitochondrial mutant cells in low glucose, primary screen, MELAS cybrids, Rieske KO mouse fibroblasts, CellTiter-Glo (AID 1508586;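 active = mean z-score across replicates of 1.96 or higher in either the MELAS or the Rieske mutant cell line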;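 also: z relative to plate mean and SD of compound and empty wells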).
Assay [3] is described as follows: viability rescue of complex I mutant cybrids, primary screen, cell-based, galactose medium, ATP luminescence (AID 1645843;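 active = z-score of at least 1.8 in each of two replicates, scored against plate mean and spread of sample wells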;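 also: positive z means more ATP and so rescue of galactose-driven cybrid death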). Conditions: complex I mutant cybrid cells, 72 h, stronger effect = higher value.
Assay [4] can be described thus: liver-stage malaria parasite growth inhibition, primary screen, cell-based, HepG2, luciferase luminescence, HepG2 viability (AID 624349; in the data active = parasite load remaining mostly below about 12%, no sharp cut-off; inactive = mostly above about 10%;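 also: 100% = mean of DMSO negative control wells on the same plate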). Particulars: P. berghei liver stage in HepG2, luciferase luminescence, concentration not given here; parasite load remaining: stronger effect = lower value; viability: measured here: HepG2 viability without parasites.
A short description of assay [5]: hESC survival regulators, cell-based (AID 493140; call rule not given here;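 also: cells exposed to compounds for four days before counting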). Conditions: human embryonic stem cell survival screen; stronger effect = higher value.
The nature of assay [6]: circadian clock period modulators, cell-based, LOPAC library, luminescence reporter (AID 2774; call rule not given here;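 also: values are relative to mean of DMSO wells on each plate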). Conditions: circadian reporter cells, at 7 µM, actives lie on both sides.
The subject of assay [7] is Hepatitis C virus NS3 helicase. As to the kind of experiment: HCV NS3 helicase inhibitors, primary screen, biochemical, fluorescence polarization, LOPAC1280 library (AID 687035; in the data active = inhibition above about 37%). Conditions: Purified HCV NS3 helicase, Cy5-dT15 ssDNA binding fluorescence polarization; stronger effect = higher value; concentration not given here.
A short description of assay [8]: Cy5 fluorescence quenching or enhancement artefacts, artefact control for HCV NS3 helicase inhibitor project, biochemical, LOPAC1280 (AID 687037; call rule not given here). Particulars: Cy5-DNA-NS3h complex fluorescence interference counterscreen. In general terms: The purpose of a counterscreen is to sort out artefacts and off-target activity.
Setting [9] is: stronger effect = lower value, cell number ratio, induced over uninduced.
Where [10] appears, read: measured here: relative caspase fold change +Dox/-Dox.
Where [11] appears, read: measured here: total cells with miR-34 induction, stronger effect = lower value.
Setting [12] is: measured here: total cells without miR-34 induction.
The mark [13] stands for this setting: MELAS cybrid survival, CellTiter-Glo 48 h, stronger effect = higher value.
The mark [14] stands for this setting: Rieske KO mouse fibroblast survival, CellTiter-Glo 72 h.

Take `COc1ccccc1-c1ccc(C(=O)O)o1`: the fold change was 0.892 (inactive) in assay [1] (setting [9]) and 0.465 in assay [1] (setting [10]). Besides, the cell count in assay [1] (setting [11]) amounted to 8930; in assay [1] (setting [12]), 10000. In addition, the results for the z-score in assay [2] (setting [13]), in assay [2] (setting [14]) and in assay [3] were -1.1 (inactive), 0.506 and 1.07 (inactive), respectively.

Regarding `O=c1cc(-c2ccncc2)nc(-c2cccc(CN3CCCC(CO)C3)c2)[nH]1` (centres undefined), the figures for the fold change in assay [1] (setting [9]) and in assay [1] (setting [10]) were 0.934 (inactive) and 0.922, respectively. Besides, the cell count amounted to 8470 in assay [1] (setting [11]) and 9070 in assay [1] (setting [12]). Also, the z-score in assay [2] (setting [13]) is -0.423 (inactive); in assay [2] (setting [14]) it was 0.0738; in assay [3], 0.08 (inactive).

Take `CCCc1cn(CC2CCCN(C(=O)c3nc4ncccn4n3)C2)nn1` (centres undefined): the fold change was 0.866 (inactive) in assay [1] (setting [9]) and 1.31 in assay [1] (setting [10]). For the same molecule, the cell count is 9000 in assay [1] (setting [11]) and 10400 in assay [1] (setting [12]). Besides, the z-score in assay [2] (setting [13]) is -0.289 (inactive); in assay [2] (setting [14]) it was -0.243; in assay [3], -0.51 (inactive).

Regarding `O=C(O)c1ccc(-c2ccccc2OC(F)(F)F)o1`, the values for the fold change in assay [1] (setting [9]) and in assay [1] (setting [10]) were 0.872 (inactive) and 0.264, respectively. The cell count in assay [1] (setting [11]) came out at 8780; in assay [1] (setting [12]) it was 10100. Also, the z-score was -0.488 (inactive) in assay [2] (setting [13]), 0.181 in assay [2] (setting [14]) and 0.04 (inactive) in assay [3].

Turning to `CC[C@H]1OC(=O)[C@H](C)[C@@H](O[C@H]2C[C@@](C)(OC)[C@@H](O)[C@H](C)O2)[C@H](C)[C@@H](O[C@@H]2O[C@H](C)C[C@H](N(C)C)[C@H]2O)[C@](C)(O)C[C@@H](C)/C(=N/OCOCCOC)[C@H](C)[C@@H](O)[C@]1(C)O`, the parasite load remaining in assay [4] was 72.6% (inactive). Moreover, the viability (commonly a read-out of living cells in per cent, often relative to untreated cells) in assay [4] worked out at 69.5%. Moreover, the results for the fold change in assay [1] (setting [9]) and in assay [1] (setting [10]) were 0.917 (inactive) and 1.04, respectively. Moreover, the results for the cell count in assay [1] (setting [11]) and in assay [1] (setting [12]) were 9160 and 9990, respectively. Further, the z-score in assay [2] (setting [13]) was -0.295 (inactive); in assay [2] (setting [14]), -0.333; in assay [3], 0.145 (inactive).

Take `Nc1nc(=O)n([C@@H]2CS[C@H](CO)O2)cc1F`: in assay [4], the parasite load remaining is 56.6% (inactive). Besides, the viability in assay [4] was found to be 160%. Further, the results for the fold change in assay [1] (setting [9]) and in assay [1] (setting [10]) were 0.911 (inactive) and 1.49, respectively. Besides, the cell count in assay [1] (setting [11]) stood at 10100; in assay [1] (setting [12]), 11100. Moreover, the z-score in assay [2] (setting [13]) was 0.34 (inactive) and -0.461 (inactive); in assay [2] (setting [14]) it was -0.0583 and -0.327; in assay [3], 0.88 (inactive).

As for `C=C1CC[C@H](O)C/C1=C/C=C1\CCC[C@]2(C)[C@@H]([C@H](C)CCCC(C)(C)O)CC[C@@H]12`, the survival in assay [5] is 84.6 (inactive). The parasite load remaining in assay [4] is 63.8% (inactive). The viability in assay [4] came to 110%. Also, the fold change in assay [1] (setting [9]) is 1.02 (inactive) and 0.856 (inactive); in assay [1] (setting [10]), 1.06 and 1.42. Moreover, the cell count in assay [1] (setting [11]) is 6030 and 8450; in assay [1] (setting [12]) it was 5930 and 9870. The z-score is 0.872 (inactive) in assay [2] (setting [13]), 0.441 in assay [2] (setting [14]) and -1.75 (inactive) in assay [3].

For `C=C1/C(=C/C=C2/CCC[C@]3(C)[C@@H]([C@H](C)CCCC(C)C)CC[C@@H]23)C[C@@H](O)C[C@@H]1O`, the parasite load remaining in assay [4] is 43.3% (inactive). Moreover, the viability in assay [4] came out at 115%. The fold change in assay [1] (setting [9]) was 0.847 (inactive); in assay [1] (setting [10]), 0.894. Moreover, the cell count is 8220 in assay [1] (setting [11]) and 9710 in assay [1] (setting [12]). Also, the z-score in assay [2] (setting [13]) is 0.628 (inactive) and 0.37 (inactive); in assay [2] (setting [14]), 0.674 and -0.198; in assay [3], -2.23 (inactive).

Regarding `C[C@H](C(=O)O)c1cccc(C(=O)c2ccccc2)c1`, in assay [5], the survival was 115 (inactive). In assay [4], the parasite load remaining was 42.4% (inactive). In addition, the viability in assay [4] is 93%. For the same molecule, the fold change in assay [1] (setting [9]) was 0.744 (inactive); in assay [1] (setting [10]) it was 1.59. Further, the cell count in assay [1] (setting [11]) was found to be 7940; in assay [1] (setting [12]), 10700. The z-score is -0.319 (inactive) in assay [2] (setting [13]), -0.518 in assay [2] (setting [14]) and 0.4 (inactive) in assay [3].

As to `CC(=O)OC1C=C2C(Cl)=C[C@@H]3[C@H](CC[C@@]4(C)[C@H]3CC[C@]4(OC(C)=O)C(C)=O)[C@@]2(C)CC1` (some centres undefined), the parasite load remaining in assay [4] is 9.03% (inactive). Further, in assay [4], the viability came out at 64%. For the same molecule, the figures for the fold change in assay [1] (setting [9]) and in assay [1] (setting [10]) were 0.729 (inactive) and 1.61, respectively. For the same molecule, the values for the cell count in assay [1] (setting [11]) and in assay [1] (setting [12]) were 7220 and 9910, respectively. Also, the z-score in assay [2] (setting [13]) is 0.137 (inactive); in assay [2] (setting [14]), 1.01; in assay [3], 0.185 (inactive).

In the case of `COc1ccc(C(=O)/C(Br)=C\C(=O)O)cc1`, the parasite load remaining in assay [4] is 25.4% (inactive). Besides, in assay [4], the viability is 107%. Besides, the fold change in assay [1] (setting [9]) was 0.888 (inactive); in assay [1] (setting [10]), 1.39. For the same molecule, the values for the cell count in assay [1] (setting [11]) and in assay [1] (setting [12]) were 9940 and 11200, respectively. The results for the z-score in assay [2] (setting [13]), in assay [2] (setting [14]) and in assay [3] were -0.188 (inactive), -0.289 and -0.925 (inactive), respectively.

As for `CCCCn1c(=O)c2c(ncn2CC(C)=O)n(CCCC)c1=O`, the parasite load remaining in assay [4] was 49% (inactive). For the same molecule, the viability in assay [4] is 100%. The figures for the fold change in assay [1] (setting [9]) and in assay [1] (setting [10]) were 0.978 (inactive) and 1.23, respectively. Besides, the cell count in assay [1] (setting [11]) stood at 10200; in assay [1] (setting [12]), 10400. The z-score in assay [2] (setting [13]) was 0.541 (inactive); in assay [2] (setting [14]) it was 0.0406; in assay [3], 0.875 (inactive).

In the case of `CC(C)NC[C@@H](O)c1ccc(O)c(O)c1`, the period change in assay [6] is -0.08 h (inactive). Moreover, the parasite load remaining in assay [4] is 67.9% (inactive). Besides, the viability in assay [4] came out at 93.2%. The inhibition (as a rule, the change of the read-out against control, counted positive when it falls) in assay [7] is -5% (inactive). The fluorescence ratio (interference) in assay [8] was 0.9 (inactive). Besides, the fold change in assay [1] (setting [9]) is 1.04 (inactive) and 0.887 (inactive); in assay [1] (setting [10]) it was 1.51 and 1.13. For the same molecule, the cell count in assay [1] (setting [11]) is 10500 and 9200; in assay [1] (setting [12]) it was 10100 and 10400. Moreover, the values for the z-score in assay [2] (setting [13]), in assay [2] (setting [14]) and in assay [3] were 0.464 (inactive), -0.759 and -1.29 (inactive), respectively.
